Many of the other results were omitted from the sample, so hits are more common in it than they were.
TbPYK inhibitor: inhibitors of Trypanosoma brucei pyruvate kinase | TbPYK enzyme, Kinase-Glo Plus ATP luminescence, 45 min | Q57TT1 | 0.12% of 410,000 active | Potency, µM (doses to about 76.8 µM), for inactives: top-dose activity, negative = inhibition, hits mostly inhibitors | AID 624173; note: potency is the fitted concentration of half-maximal effect; % is set by controls: 0 for no effect and ±100 for the full control effect; nearly all actives have a fitted effect of over 50% in size
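Luminescent Kinase-Glo Plus end-point after 45 min room-temperature reaction of T. brucei pyruvate kinase started with 130 uM ADP (final). Buffer TEA 50 mM pH 7.2 with KCl, MgCl2, BSA, Tween-20; titration-based qHTS with fitted concentration-effect curves.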
Sm TGR inh: inhibitors of Schistosoma mansoni thioredoxin glutathione reductase. Q962Y6. Potency, µM (highest dose often 114 µM), for inactives: top-dose activity change, negative = inhibition, most hits filed as inhibitors. purified TGR, DTNB reduction, TNB absorbance 405 nm. AID 485364. 3% of 360,000 active; note: potency is the fitted concentration of half-maximal effect; % is set by controls: 0 for no effect and ±100 for the full control effect; nearly all actives have a fitted effect of over 60% in size
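TGR 20 nM + NADPH 100 uM (dispensed conc.), cpd preinc 15 min RT; start with NADPH (500 uM addition) then DTNB (15 mM addition). Kinetic TNB absorbance, 405 nm filter. Four-parameter Hill fit across titration.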
Shiga toxin inh: inhibitors of Shiga toxin in Vero cells; Vero cells, Shiga toxin protein synthesis inhibition reporter; inhibition, % at 38.7 µM; 9.2% of 290,000 active; AID 2315; in the data active = inhibition mostly above about 28%, no sharp cut-off; inactive = mostly below about 43%; note: 0% is about no effect
Cycloheximide cs: counter-screen for Shiga toxin inhibitors: cycloheximide protein synthesis inhibition; cell reporter, cycloheximide protein synthesis inhibition counterscreen; max response, %; 12% of 300,000 active; in the data active = max response mostly above about 13%, no sharp cut-off; inactive = mostly below about 14%; note: read at 38.3 µM for the half of the compounds with a filed dose; 0% is about no effect
Giardia FBPA inh: Giardia lamblia aldolase inhibition; A8B2U2; purified Giardia FBPA; Potency, µM (highest dose often 59.6 µM), without a hit: at the highest dose activity, negative = inhibition, hits mostly inhibitors; 0.71% of 290,000 active; AID 2451; note: potency is the fitted concentration of half-maximal effect; % is set by controls: 0 for no effect and ±100 for the full control effect; nearly all actives have a fitted effect of over 55% in size
Target sequence (A8B2U2 whole entry, looked up): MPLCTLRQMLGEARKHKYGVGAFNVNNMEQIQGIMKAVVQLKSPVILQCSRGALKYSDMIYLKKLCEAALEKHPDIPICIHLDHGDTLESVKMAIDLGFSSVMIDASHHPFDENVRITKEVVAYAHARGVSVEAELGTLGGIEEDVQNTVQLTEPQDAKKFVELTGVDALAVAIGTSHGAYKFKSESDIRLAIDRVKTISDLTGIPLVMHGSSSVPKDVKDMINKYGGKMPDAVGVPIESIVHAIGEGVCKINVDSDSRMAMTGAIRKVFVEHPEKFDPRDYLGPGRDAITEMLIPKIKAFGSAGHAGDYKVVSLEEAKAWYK
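40 nM FBPA preincubated 10 min at RT with compound (up to 57.5 uM final), then substrate plus GAPDH/TPI/NAD/arsenate coupling and diaphorase/resazurin added. Fluorescence read after 20 min at RT, 525/598 nm.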
LmPK inh: inhibitors of Leishmania mexicana pyruvate kinase; Q27686; purified LmPK, Kinase-Glo ATP luminescence, 1 h; Potency, µM (doses to about 57.5 µM), for the others: top-dose activity change, negative = inhibition, most hits filed as inhibitors; 0.37% of 290,000 active; note: potency is the fitted concentration of half-maximal effect; % is set by controls: 0 for no effect and ±100 for the full control effect
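Purified LmPK (0.1 nM) converted ADP (0.1 mM) to ATP with PEP (0.5 mM) in imidazole buffer pH 7.2 with KCl and MgCl2, 1 h at room temperature. ATP was read by Kinase-Glo luminescence; data normalized to uninhibited and no-enzyme controls.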
* hit, by the source's call; u = inconclusive; x = no result shown; [ ] = remark or other dose. Unless noted, calls come from the whole dose curve; as a rule, active = well fitted curve in the direction sought with a large enough effect; inconclusive = small, poorly fitted or top-dose-only effect, or another doubt; inactive = no such curve, though single readings can be large; an effect the other way counts as inactive or inconclusive.

SMILES	TbPYK inhibitor	Sm TGR inh	Shiga toxin inh	Cycloheximide cs	Giardia FBPA inh	LmPK inh
Cc1ccc(OCC(=O)N2CCN(C)CC2)c(Br)c1	-0.2%	0.3%	93.3*	21.4*	1.8%	-3.3%
COc1ccc(NC(=O)N(C)C[C@H]2Oc3ccc(NC(=O)Cn4cnnn4)cc3C(=O)N([C@H](C)CO)C[C@@H]2C)cc1	2.7%	x	x	x	x	x
C/C(=N\Nc1ccccn1)c1ccc(C(C)C)cc1	3.7%	0.1%	104.2*	46.6*	-20.9%	-2.7%
O=c1nc(Nc2ccccc2)oc2ccccc12	-20.2%	9.0%	53.4*	38.3*	-4.7%	u
C=C1C[C@]2(O)[C@@]3(C)CCC(=O)C(C)(C)C3=C(O)C(=O)[C@@]2(C)[C@@H]2C(=O)O[C@@](C)(C(=O)OC)C(=O)[C@@]12C	-7.1%	u	63.9*	25.6*	-3.4%	8.1%
COc1ccc(C(=O)NC(=S)Nc2ccc(S(=O)(=O)Nc3cc(OC)nc(OC)n3)cc2)cc1	-7.8%	14.1µM*	2.4	-5.0	u	3.2%
Cc1ccc2c(CC(=O)Nc3nc(C)cs3)coc2c1	-19.0%	0.0%	46.5	20.4*	-7.9%	3.1%
COc1cc2c(cc1OC)CN(C(=O)/C=C/c1cccs1)CC2	0.5%	u	33.5	2.5	1.6%	-1.8%
COc1ccc(OC)c2c1cc(C(=O)N[C@@H](C)C(=O)N[C@@H](C(=O)O)c1ccccc1)n2C	3.6%	10.1%	-3.8	-1.0	-16.3%	-9.2%
FC(F)(F)c1ccccc1-c1ccc2ncnc(NC3CC3)c2c1	x	x	x	x	-6.5%	x
CCN(c1ccccc1)S(=O)(=O)c1ccc(OC)c(NC(=O)c2c(C)noc2C)c1	-12.5%	-0.6%	x	x	x	x
Cc1ccccc1-c1nc(CS(=O)(=O)CC(=O)N2CCOCC2)c(C)o1	5.6%	15.8µM*	-6.5	3.8	7.8%	-7.4%
CCOC(=O)c1cccc(NC(=O)c2cc3c(=O)n(C)c4ccccc4c3n2C)c1	-12.5%	2.9%	x	x	x	x
CCN(CC)S(=O)(=O)c1cccc(C(=O)N[C@H](C(=O)Nc2nc3ccc(F)cc3s2)C(C)C)c1	-5.1%	-4.6%	104.0*	40.2*	0.1%	2.9%
COc1ccccc1N(Cc1ccccc1)S(=O)(=O)c1cccc(C(=O)Nc2ccc(C)cn2)c1	-1.2%	10.5%	x	x	x	x
NC(=O)c1ccsc1NC(=O)c1ccc2c(c1)CCCC2	-15.9%	-8.4%	59.2*	51.3*	-9.0%	u
S=C(NCCc1ccccc1)NN=C1CCCCCC1	0.3%	-0.9%	78.0*	54.3*	-8.2%	2.4%
CCCNC(=O)N1CCC(n2nccc2NC(=O)CCOc2ccccc2)CC1	4.4%	-1.5%	-3.5	-0.3	x	-8.3%
COc1ccc(Cl)cc1C(=O)NCc1ccco1	6.5%	44.7µM*	14.9	9.9	-0.2%	0.7%
CCC1(CC)C(=O)C2=C3C1[C@H](C(=O)OC)CC(C(=O)OC)C[C@H]3[C@H]1C(=O)N(C)C(=O)[C@H]1[C@H]2C (stereo partly drawn)	x	x	-2.8	1.0	-0.7%	x
CC(=O)c1cccc(NC(=S)NC(=O)c2ccccc2)c1	1.5%	28.2µM*	103.0*	45.5*	u	1.6%
O=C(Nc1ccccc1)C(O)C(O)C(=O)Nc1ccccc1 (stereo not drawn)	-3.0%	1.6%	-13.1	-2.1	4.2%	-0.9%
O=C(CCCn1c(=O)c2ccccc2n(Cc2ccc(F)cc2Cl)c1=O)NCCc1ccc(Cl)cc1	-3.2%	u	x	x	x	x
Cc1ccc(/C=N/Nc2ccc(F)cc2F)s1	3.4%	-15.7%	91.0*	37.4*	-0.5%	3.3%
CN(Cc1ccccc1)C(=O)c1cccc(NC(=O)Cc2ccc(NC(=O)C3CCCN(C(=O)C4CCCCC4)C3)cc2)c1 (stereo not drawn)	3.0%	x	x	x	x	x
SMILES	TbPYK inhibitor	Sm TGR inh	Shiga toxin inh	Cycloheximide cs	Giardia FBPA inh	LmPK inh
N/C(=N\OC(=O)c1ccc(Br)cc1)c1ccncc1	-10.0%	7.3%	51.5*	45.3*	5.1%	-25.5%
Cc1ccc2c(c1)C(=O)CCN2	-4.2%	-21.3%	3.1	-1.9	1.0%	5.8%
Oc1ccc(Br)cc1/C=N/n1cnc2ccccc21	-3.0%	4.0%	60.2*	41.2*	1.3%	2.2%
CCN(CC)S(=O)(=O)c1cccc(C(=O)N/N=C/c2cccc(O)c2O)c1	-10.8%	-11.5%	77.0*	53.4*	u	-1.6%
CC(=O)N1CCc2cc(Br)cc(S(=O)(=O)NCCc3cccc(C)c3)c21	-4.5%	-8.7%	x	x	x	x
COc1ccc(S(N)(=O)=O)cc1C(=O)NC1CCCc2ccccc21 (stereo not drawn)	1.2%	-5.9%	-14.7	-4.3	-5.7%	4.3%

High-throughput results deposited in PubChem by National Center for Advancing Translational Sciences (NCATS).
